Source: PubChem BioAssay AID488969 (Vanderbilt High Throughput Screening Facility, 2010)
Over roughly 110,000 compounds, “z-score” has its median near -0.1; the highest 2% begin near 2. For the sample, the highest values were picked, then their nearest neighbours and some compounds at random. Active and inactive are the calls of the source.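 How the source made its calls: active means z-score in the third read window above 3 or below -3; inactive means the rest.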

Target: Metabotropic glutamate receptor 8 (Rattus norvegicus) (UniProt P70579)
Sequence (P70579 whole entry, looked up): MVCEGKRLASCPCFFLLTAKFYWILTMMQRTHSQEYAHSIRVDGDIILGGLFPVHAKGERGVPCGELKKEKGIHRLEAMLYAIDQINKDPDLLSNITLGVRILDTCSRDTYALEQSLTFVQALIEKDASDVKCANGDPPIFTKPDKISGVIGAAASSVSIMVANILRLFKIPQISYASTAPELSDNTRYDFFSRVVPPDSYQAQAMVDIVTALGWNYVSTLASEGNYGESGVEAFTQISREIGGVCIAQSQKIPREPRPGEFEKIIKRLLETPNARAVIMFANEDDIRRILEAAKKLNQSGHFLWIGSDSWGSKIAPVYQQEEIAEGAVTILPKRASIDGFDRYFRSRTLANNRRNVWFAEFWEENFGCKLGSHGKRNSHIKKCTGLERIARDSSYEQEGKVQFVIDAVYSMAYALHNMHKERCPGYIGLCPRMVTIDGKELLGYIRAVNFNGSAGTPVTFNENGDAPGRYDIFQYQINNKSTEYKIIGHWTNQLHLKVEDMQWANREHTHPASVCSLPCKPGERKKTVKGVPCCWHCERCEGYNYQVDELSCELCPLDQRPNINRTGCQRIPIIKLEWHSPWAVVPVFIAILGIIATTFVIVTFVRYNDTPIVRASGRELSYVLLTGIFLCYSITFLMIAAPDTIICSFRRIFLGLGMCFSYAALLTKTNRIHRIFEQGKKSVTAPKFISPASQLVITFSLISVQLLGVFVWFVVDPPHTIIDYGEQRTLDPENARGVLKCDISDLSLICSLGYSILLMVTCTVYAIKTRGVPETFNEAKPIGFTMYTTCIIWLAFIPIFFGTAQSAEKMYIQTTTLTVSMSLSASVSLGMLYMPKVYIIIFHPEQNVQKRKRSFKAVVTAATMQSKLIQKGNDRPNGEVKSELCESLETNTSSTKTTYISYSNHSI
Assay: rat mGluR8 modulators via GIRK flux, primary screen, cell-based, thallium flux, HTS (AID 488969)
Details: HEK293 rat mGluR8, GIRK (G protein-gated inwardly rectifying potassium channel) thallium flux, FluoZin2; at 10 µM; stronger effect = higher value; submaximal glutamate (EC20) added with thallium

Row | Compound | z-score
1 | Cc1ccc(NS(=O)(=O)c2cc([N+](=O)[O-])ccc2NNC(=S)Nc2cccc(Cl)c2)c(C)c1 | -0.12
2 | O=C(CSc1nc2cc(Cl)ccc2s1)NC1CCCc2ccccc21 (stereo not drawn) | -0.115
3 | Cc1ccc(NC(=O)NNC(=O)c2cccs2)cc1 | 0.53
4 | CC(C)c1nc(NCCN2CCOCC2)c(C#N)c2c1COC(C)(C)C2 | -0.502
5 | Cc1ccc(C(=O)NCCNc2ccc(Cl)cc2[N+](=O)[O-])o1 | -0.083
6 | O=C(c1ccccc1[N+](=O)[O-])N1CCC(Cc2ccccc2)CC1 | -0.0322
7 | COc1ccc(CCn2c(C)cc(C(=O)CSc3nnnn3-c3ccccc3)c2C)cc1 | 0.292
8 | O=C(OCCN1C(=O)c2cccc3c(N4CCOCC4)ccc(c23)C1=O)c1ccc(Cl)cc1 | -0.758
9 | S=c1[nH]nc(-c2ccco2)n1/N=C/c1ccccc1Cl | 1.07
10 | O=C(CN1CCN(c2ccccc2)CC1)Nc1ccc(-n2cnnn2)cc1 | 0.659
11 | O=C1C2ON(c3ccccc3)C(c3ccncc3)C2C(=O)N1c1ccc(N2CCOCC2)cc1 (stereo not drawn) | -0.522
12 | COc1nc(-c2ccccc2)ccc1-c1noc(-c2ccccc2F)n1 | 0.0977
13 | CC1CCN(c2ccccc2NC(=O)c2ccc(F)cc2)CC1 | -0.52
14 | O=C(C(=O)N1CCc2ccccc2C1)c1cn(CC(=O)N2CCCCC2)c2ccccc12 | -0.582
15 | CNc1nc(CCN2C(=O)c3ccccc3C2=O)cs1 | -0.0681
16 | CCC1(C)Cc2c(sc3c2c(=O)n(C)c2nnc(SCc4ccccc4)n32)CO1 (stereo not drawn) | -0.196
17 | O=C(Nc1ccccc1Oc1ccccc1)c1ccccc1F | -0.161
18 | O=C(NC(=S)Nc1cccc(Cl)c1N1CCCCC1)c1ccco1 | 5.38 (active)
19 | CCn1c(-c2cc(C3CC3)nc3ccccc23)n[nH]c1=S | -0.258
20 | CCc1ccccc1N(C)C(=O)CCc1nc(-c2ccc(C)cc2)no1 | 2.44
21 | O=C(CSc1nnc2scc(-c3ccccc3)n12)Nc1nsc(-c2ccccc2)n1 | -0.713
22 | CC1(C)CC(=O)C2=C(C1)OC(N)=C(C#N)C21C(=O)N(CN2CCOCC2)c2ccccc21 (stereo not drawn) | -0.00502
23 | Oc1ccc2ccccc2c1N=Nc1ccccn1 | 2.19

Row | Compound | z-score
24 | O=C1CCC(=O)N1OCCCOc1ccc(Br)cc1Cl | 0.401
25 | S=c1[nH]nc(-c2ccccc2)n1/N=C/c1cccs1 | 0.587
26 | O=C(Oc1c(Cl)cc(Cl)c2cccnc12)c1cccc([N+](=O)[O-])c1 | 9.18 (active)
27 | Cc1ccccc1NC(=S)NC(=O)c1cc(-c2ccccc2)nc2ccccc12 | 7.41 (active)
28 | CCn1c(SCc2nc(-c3ccc(OC)c(OC)c3)no2)nnc1-c1cccs1 | -1.5
29 | COc1ccc(CN(C)CC(=O)Nc2cc(OC)c([N+](=O)[O-])cc2C)c(OC)c1 | -0.503
30 | O=C(CN1CCCCC1)Nc1ccc(S(=O)(=O)N2CCOCC2)cc1 | -0.0871
31 | N=c1c2c(-c3ccccc3)c(-c3ccccc3)n(Cc3ccco3)c2ncn1CCO | 0.759
32 | O=C(Nc1cnn(C23CC4CC(CC(C4)C2)C3)c1)c1cc(-c2ccccc2)on1 | 0.107
33 | Cc1cc(=O)c2ccccc2[nH]1 | 0.0595
34 | C=CCONC(=O)c1cc(OCC(F)(F)F)ccc1OCC(F)(F)F | -0.0898
35 | Cc1ccc(NC(=O)c2ccc(COc3ccc4c(c3)CCC4)cc2)c(C)c1 | 3.36 (active)
36 | CC(C)CC(NS(=O)(=O)c1ccc2c(c1)oc(=O)n2C)C(=O)NC1CCCc2ccccc21 (stereo not drawn) | 5.09 (active)
37 | Cc1onc(-c2ccccc2)c1C(=O)Nc1ccc(N2CCOCC2)cc1 | -0.074
38 | O=C(CSc1nnnn1-c1cccc2c1CCCC2)N1CCCC1 | 0.0215
39 | COC(=O)c1cccc(CSc2nc3ccccc3[nH]2)c1 | 0.475
40 | CCC(c1c(C)[nH]oc1=O)c1c(C)[nH]oc1=O | 0.119
41 | Cc1ccccc1NC(=S)NCc1cccn1C | -0.488
42 | Cc1cc(C)cc(C(=O)n2cnnc2N)c1 | -0.0618
43 | O=C(CSc1nc2ccccc2n1CCc1ccccc1)N1CCOCC1 | 2.47
44 | CCCCCC(=O)NC(=S)NNC(=O)c1ccc([N+](=O)[O-])cc1 | 2.66
45 | CC1CCC(NC(=O)CC2Oc3ccccc3NC2=O)CC1 (stereo not drawn) | -0.471
46 | O=C(Nc1cc(Cl)ccc1Oc1ccccc1)c1ccc(F)cc1 | -0.256

Row | Compound | z-score
47 | COc1ccc(CCNC(=S)NC(=O)c2ccccc2)cc1OC | 0.202
48 | O=C(O/N=C\c1ccc(N2CCCCC2)c([N+](=O)[O-])c1)c1c(F)cccc1F | 2.03
49 | COc1ccc(CNc2nc(-c3cccnc3)nn2C(=O)c2ccco2)cc1 | 9.48 (active)
50 | COc1ccccc1/C=N/NC(=O)CC(=O)NCc1cccnc1 | -0.2
51 | O=C(c1ccccc1)c1ccc(OCCCN2CCCC2)cc1 | -0.0127
52 | CC(C)c1ccc(-n2cccc2/C=C2/C(=N)N3C=CSC3=NC2=O)cc1 | 2.17
53 | O=C(OCCN1C(=O)c2cccc3c(N4CCOCC4)ccc(c23)C1=O)c1cc(Cl)cc(Cl)c1 | 5.23 (active)
54 | Cc1nn(-c2ccccc2)c(C)c1/C=N/n1c(-c2ccc(Cl)cc2)n[nH]c1=S | 0.338
55 | S=C(Nc1ccc(Cl)cc1Cl)Nc1ccccc1Oc1ccccc1 | 4.54 (active)
56 | CN(C)S(=O)(=O)c1cccc(NC(=O)COC(=O)CCSc2ccc(Cl)cc2)c1 | 0.722
57 | CCOC(=O)c1c(C)n(C)c2ccc(OCC(O)CN(CC)CC)cc12 (stereo not drawn) | 0.554
58 | C=CCOC(=O)Nc1c(C(=O)OC)[nH]c2ccc(Cl)cc12 | -0.103
59 | Cc1cccc(Nc2nnc(SCC3CCCCO3)s2)c1C (stereo not drawn) | -0.0272
60 | COc1ccc(N(C(=O)Cc2cccs2)C(C(=O)NC2CCCCC2)c2cccn2C)cc1 (stereo not drawn) | -0.0427
61 | CC(C)CCN1C(=O)CCC1(C)C(=O)NC1CCCCCCC1 (stereo not drawn) | -0.383
62 | CCOc1cccc(C(=O)Nc2cccc(-c3nnc(-c4ccc(C)cc4)o3)c2)c1 | 0.689
63 | C=CCNC(=S)N/N=C/c1cn(-c2ccccc2)nc1-c1ccc(OC)cc1 | -0.184
64 | O=C(NCC(c1cccnc1)N1CCN(c2ccccc2F)CC1)c1cccc(Cl)c1 (stereo not drawn) | 0.459
65 | c1ccc(-c2noc(CSc3nnnn3C3CCCCC3)n2)cc1 | -0.0529
66 | Cn1ccnc1SCC(=O)Nc1ccccc1 | 0.326
67 | CC(C)c1ccc2[nH]c(O)c(N=NC(=S)NCCc3ccccc3)c2c1 | 0.396
68 | O=C(NCc1cccnc1)/C(=N\O)c1ccccc1 | 2.02
69 | Cc1cccc(NC(=O)c2cc(NC(=O)c3ccco3)ccc2Cl)n1 | -0.288

Row | Compound | z-score
70 | Cc1cc(C)nc(N2CCCC(C(=O)NCCc3ccccc3F)C2)n1 (stereo not drawn) | -0.306
71 | COC(=O)c1sccc1NC(=O)COc1ccccc1Cl | -0.212
72 | COc1cccc(/C(O)=C2/C(=O)C(=O)N(Cc3ccco3)C2c2ccncc2)c1 (stereo not drawn) | -0.192
73 | COc1cc(OC)c(OC)cc1CN(C)C(c1ccccc1)c1nnnn1-c1ccccc1C (stereo not drawn) | 0.0196
74 | CCOc1ccc(C(=O)CN2CCN(S(=O)(=O)c3ccc(OC)cc3)CC2)cc1 | -0.414
75 | CC(NC(=O)Cc1ccc(-c2ccccc2)cc1)c1ccccc1 (stereo not drawn) | -0.225
76 | CC12CCC(C(=O)N(CSC(=S)N/N=C\c3ccccc3O)C1=O)C2(C)C (stereo not drawn) | 5.76 (active)
77 | S=C(NN=C1C2CC3CC(C2)CC1C3)Nc1ccccc1 | 11.7 (active)
78 | COc1cccc(N2CCN(c3c4c(nc5ncnn35)CCC4)CC2)c1 | 5.19 (active)
79 | CC(C)n1c(N2CCN(CC(=O)NCc3cccs3)CC2)nc2ccccc21 | -0.0505
80 | COc1ccc(S(=O)(=O)N(CCc2ccccc2)CC(=O)N/N=C/c2ccc3c(c2)OCO3)cc1 | -0.0021
81 | COc1cc(CNc2ccc(N3CCCC3)cc2)ccc1OCc1ccccc1 | 3.82 (active)
82 | CCCC(=O)NC(=S)Nc1cccc(NC(=O)c2ccc(Cl)cc2Cl)c1 | -0.0719
83 | COC(=O)C(NC(=O)c1ccccc1Cl)(Nc1ncc(S(=O)(=O)c2ccc([N+](=O)[O-])cc2)s1)C(F)(F)F (stereo not drawn) | -0.242
84 | CCCC(=O)OCC(=O)Nc1ccc(N=Nc2ccccc2)cc1 | 0.427
85 | O=C(NNc1ncc(C(F)(F)F)cc1Cl)c1c(Cl)cccc1Cl | 0.951
86 | COc1ccc(OCC(=O)Nc2ccccc2OC(F)F)cc1 | 2.69
87 | CC(C)(C)c1cc(NC(=O)COC(=O)c2ccc3c(=O)n4c(nc3c2)CCC4)n(-c2ccccc2)n1 | -0.264
88 | COCCNC(=O)/C(C#N)=C/c1ccc(-c2ccc(S(=O)(=O)N3CCOCC3)cc2)o1 | -0.137
89 | CC(C)COC(=O)C(C#N)c1nc2ccccc2nc1N1CCN(Cc2ccccc2)CC1 (stereo not drawn) | -0.213
90 | Cc1cc(OCC(=O)Nc2ccc(F)c(F)c2)nc(C(C)C)n1 | 0.156
91 | O=C(Nc1ccc2c3c(cccc13)CC2)c1ccco1 | 0.0277
92 | COc1ccc(OC)c(CCNC(=O)Cn2sc3nc(C)cc(C)c3c2=O)c1 | 2.22

Row | Compound | z-score
93 | C=CCOc1cccc(C2/C(=C(/O)c3ccccc3)C(=O)C(=O)N2CCN2CCOCC2)c1 (stereo not drawn) | -0.193
94 | COc1cc(C2NC(=O)NC(C)=C2C(=O)NCc2ccccc2)c(Cl)cc1O (stereo not drawn) | 0.0361
95 | CCCCNC(=O)CSc1nc2cc(OC)c(OC)cc2c(=O)n1Cc1ccc(OC)cc1 | -0.298
96 | CC(=O)c1ccc(NC2CC(O)C(O)CO2)cc1 (stereo not drawn) | 2.32
97 | Cc1ccc([N+](=O)[O-])cc1NC(=S)NC(=O)C(C)(C)C | 0.72
98 | O=C(Cn1c(=O)oc2ccccc21)Nc1nnc(N2CCCCCC2)s1 | -0.181
99 | CC(=O)Nc1ccc(OC(=O)c2cc3cc(Br)cc(Br)c3oc2=O)cc1 | -0.128
100 | CC(=O)NC(CC(=O)Nc1cccc(S(=O)(=O)N2CCCCC2)c1)c1ccccc1 (stereo not drawn) | 0.132
101 | N#CCCn1cc(C(CC(=O)c2ccccc2)C(=O)O)c2ccccc21 (stereo not drawn) | -0.0596
102 | CN(C)S(=O)(=O)c1cc(NC(=O)COC(=O)c2ccc3c(c2)OCO3)ccc1Cl | 10.1 (active)
103 | COCCN1C(=O)c2ccccc2C(C(=O)NCC2CCCO2)C1c1c[nH]c2ccccc12 (stereo not drawn) | -0.121
104 | Cc1ccccc1CN1C2=NCCCN2c2ccccc21 | 3.26 (active)
105 | CCCCn1c(=O)c(C(=O)c2ccccc2)nc2ccccc21 | -0.617
106 | COc1cc(NC(=S)Nc2cccnc2)cc(OC)c1OC | -0.192
107 | CCOC(=O)c1nc2cc3n(c(CC(C)C)c-2c1C)CC(C)=C3C | 0.604
108 | O=C(NCc1cn(-c2ccccc2)nc1-c1ccccc1)c1ccc([N+](=O)[O-])cc1 | -0.0499
109 | OCCN(Cc1ccccc1)Cc1ccccc1Cl | 0.0815
110 | CCOC(=O)N1CCC(NC(=O)c2cc3c(=O)n(C)c4ccccc4c3n2C)CC1 | -0.597
111 | O=C(Oc1ccc(Br)cc1C(=S)N1CCCC1)c1ccccc1Cl | -0.0754
112 | Cc1ccc(Nc2nc(C)c(CCC(C)C)c(=O)[nH]2)cc1 | 0.22
113 | CCCCOC(=O)c1ccc(NC(=O)c2ccoc2C)cc1 | -0.0292
